# Measurements taken from PMC7862700, “An all-to-all approach to the identification of sequence-specific readers for epigenetic DNA modifications on cytosine”.
# Tests used:
# Assay in all cases: DAPPL (digital affinity profiling via proximity ligation, sequencing); 10 mM Tris-HCl pH 7.5, 50 mM NaCl, 1 mM DTT, 4% glycerol, room temperature, 30 min; GST-TFs on glutathione beads, 16-mer random dsDNA library, 0.1% formaldehyde crosslink after washing; high values mean tight binding
# Settings in all cases: protein: recombinant; tags: N-terminal GST; dsDNA, one strand shown
# [1] = target: T1, ELK1 (Homo sapiens, UniProt P19419 1-428)
# T1 sequence: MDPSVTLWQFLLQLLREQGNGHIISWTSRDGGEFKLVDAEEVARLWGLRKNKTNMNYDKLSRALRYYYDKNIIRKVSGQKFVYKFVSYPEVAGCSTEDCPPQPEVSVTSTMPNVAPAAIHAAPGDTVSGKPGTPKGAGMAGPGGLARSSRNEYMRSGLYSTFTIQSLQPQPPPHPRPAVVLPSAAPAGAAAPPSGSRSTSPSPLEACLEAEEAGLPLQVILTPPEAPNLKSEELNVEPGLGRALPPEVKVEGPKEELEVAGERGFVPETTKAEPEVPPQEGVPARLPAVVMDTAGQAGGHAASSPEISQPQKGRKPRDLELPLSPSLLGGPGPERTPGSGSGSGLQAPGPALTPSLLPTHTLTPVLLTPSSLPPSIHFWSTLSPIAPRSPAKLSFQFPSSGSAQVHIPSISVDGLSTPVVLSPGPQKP
# Summary of the method: (§1)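 Beads coated with glutathione captured GST-fused human transcription factors that had been expressed in yeast, and the factors were then given DNA barcodes and pooled with a tag-only sample. The pools were incubated with 200 nmole of a random double-stranded 16-mer DNA library in Tris/NaCl/DTT/glycerol buffer for 30 min at room temperature, washed, crosslinked with 0.1% formaldehyde and proximity-ligated with BsaI/T4 ligase at 37 °C for 1 h. PCR amplification and Illumina NextSeq500 sequencing came last. Binding signal is each hexamer's read frequency for a factor divided by its frequency for the tag-only sample.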
# [2] = target: T2, ERG (Homo sapiens, UniProt P11308 1-479)
# T2 sequence: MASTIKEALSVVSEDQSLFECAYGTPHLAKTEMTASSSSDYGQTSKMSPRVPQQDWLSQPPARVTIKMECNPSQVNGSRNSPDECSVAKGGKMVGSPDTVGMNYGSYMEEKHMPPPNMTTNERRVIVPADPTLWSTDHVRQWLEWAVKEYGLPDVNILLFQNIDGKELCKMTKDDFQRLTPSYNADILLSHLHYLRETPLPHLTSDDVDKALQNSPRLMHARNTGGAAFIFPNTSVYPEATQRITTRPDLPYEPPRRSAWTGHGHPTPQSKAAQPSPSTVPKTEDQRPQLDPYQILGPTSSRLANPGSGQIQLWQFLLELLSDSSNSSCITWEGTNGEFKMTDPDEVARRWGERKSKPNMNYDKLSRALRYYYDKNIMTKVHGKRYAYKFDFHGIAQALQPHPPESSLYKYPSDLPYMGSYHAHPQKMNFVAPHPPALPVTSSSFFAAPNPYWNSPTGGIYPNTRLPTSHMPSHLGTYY
# Summary of the method: as §1
# [3] = target: T3, EHF (Homo sapiens, UniProt Q9NZC4 1-300)
# T3 sequence: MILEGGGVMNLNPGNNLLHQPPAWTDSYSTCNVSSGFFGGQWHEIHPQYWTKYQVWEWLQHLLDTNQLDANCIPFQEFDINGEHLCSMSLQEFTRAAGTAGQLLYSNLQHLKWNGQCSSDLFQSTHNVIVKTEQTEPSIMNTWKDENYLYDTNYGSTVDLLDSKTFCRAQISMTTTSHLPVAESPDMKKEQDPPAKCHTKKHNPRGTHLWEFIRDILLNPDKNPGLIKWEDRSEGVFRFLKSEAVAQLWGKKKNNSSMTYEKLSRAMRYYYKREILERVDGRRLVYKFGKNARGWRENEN
# Summary of the method: as §1
# [4] = target: SPIB (Homo sapiens, UniProt Q01892 1-262)
# Summary of the method: as §1
# [5] = target: T4, ELK3 (Homo sapiens, UniProt P41970 1-407)
# T4 sequence: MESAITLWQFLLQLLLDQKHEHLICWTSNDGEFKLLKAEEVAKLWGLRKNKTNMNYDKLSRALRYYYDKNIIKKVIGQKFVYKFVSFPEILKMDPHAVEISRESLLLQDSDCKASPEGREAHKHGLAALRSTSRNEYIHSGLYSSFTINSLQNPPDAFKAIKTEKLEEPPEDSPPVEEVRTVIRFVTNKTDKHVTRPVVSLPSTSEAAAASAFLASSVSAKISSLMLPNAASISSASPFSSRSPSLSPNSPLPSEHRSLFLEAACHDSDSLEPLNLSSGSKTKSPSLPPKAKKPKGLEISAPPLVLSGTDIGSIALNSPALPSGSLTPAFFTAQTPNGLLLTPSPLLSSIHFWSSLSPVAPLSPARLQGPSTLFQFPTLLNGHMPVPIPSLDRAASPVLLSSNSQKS
# Summary of the method: as §1
# [6] = target: ETV5 (Homo sapiens, UniProt P41161 1-510)
# Summary of the method: as §1
# [7] = target: T5, SPIC (Homo sapiens, UniProt Q8N5J4 1-248)
# T5 sequence: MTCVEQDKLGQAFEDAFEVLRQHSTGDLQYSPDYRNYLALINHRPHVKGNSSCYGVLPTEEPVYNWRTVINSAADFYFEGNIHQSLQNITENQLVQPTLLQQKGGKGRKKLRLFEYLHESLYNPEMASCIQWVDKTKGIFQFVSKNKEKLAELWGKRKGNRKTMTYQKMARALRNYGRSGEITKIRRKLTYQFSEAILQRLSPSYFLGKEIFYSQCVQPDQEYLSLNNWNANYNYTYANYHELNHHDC
# Summary of the method: as §1
# [8] = target: T6, ELK4 (Homo sapiens, UniProt P28324-2 1-405)
# T6 sequence: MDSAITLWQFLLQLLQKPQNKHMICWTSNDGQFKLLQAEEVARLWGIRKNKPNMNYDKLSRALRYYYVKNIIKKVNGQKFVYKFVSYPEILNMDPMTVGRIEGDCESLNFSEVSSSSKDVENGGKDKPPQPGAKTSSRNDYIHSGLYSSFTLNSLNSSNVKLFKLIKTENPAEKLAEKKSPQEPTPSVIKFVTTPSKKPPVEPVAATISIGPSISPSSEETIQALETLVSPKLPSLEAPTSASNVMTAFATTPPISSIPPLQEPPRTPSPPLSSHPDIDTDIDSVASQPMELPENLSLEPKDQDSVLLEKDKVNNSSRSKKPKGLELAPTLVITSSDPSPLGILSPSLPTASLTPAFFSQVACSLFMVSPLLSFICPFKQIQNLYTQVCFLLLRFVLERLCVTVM
# Summary of the method: as §1
# [9] = target: T7, ELF3 (Homo sapiens, UniProt P78545 1-371)
# T7 sequence: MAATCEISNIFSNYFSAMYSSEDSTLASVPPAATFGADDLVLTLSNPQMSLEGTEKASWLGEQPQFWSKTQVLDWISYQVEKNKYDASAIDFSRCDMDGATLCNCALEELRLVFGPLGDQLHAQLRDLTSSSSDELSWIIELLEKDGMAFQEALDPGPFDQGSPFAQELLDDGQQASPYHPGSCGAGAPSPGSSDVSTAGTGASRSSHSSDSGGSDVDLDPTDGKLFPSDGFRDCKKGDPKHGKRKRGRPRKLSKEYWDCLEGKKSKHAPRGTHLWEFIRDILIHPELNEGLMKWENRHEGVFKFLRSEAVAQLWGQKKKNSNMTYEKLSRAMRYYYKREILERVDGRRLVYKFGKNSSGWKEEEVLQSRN
# Summary of the method: as §1
# [10] = target: ETV1 (Homo sapiens, UniProt P50549 1-477)
# Summary of the method: as §1
# [11] = target: T8, ETV3L (Homo sapiens, UniProt Q6ZN32 1-361)
# T8 sequence: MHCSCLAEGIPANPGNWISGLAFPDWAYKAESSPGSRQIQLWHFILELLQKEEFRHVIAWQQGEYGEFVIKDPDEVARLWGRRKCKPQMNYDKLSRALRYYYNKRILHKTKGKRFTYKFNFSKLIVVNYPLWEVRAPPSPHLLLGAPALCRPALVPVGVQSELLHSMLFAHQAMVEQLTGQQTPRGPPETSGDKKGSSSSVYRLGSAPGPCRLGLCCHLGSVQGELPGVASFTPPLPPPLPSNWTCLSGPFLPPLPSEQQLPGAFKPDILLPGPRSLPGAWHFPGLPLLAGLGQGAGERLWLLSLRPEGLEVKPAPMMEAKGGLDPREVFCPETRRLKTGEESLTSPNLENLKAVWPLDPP
# Summary of the method: as §1
# [12] = target: T9, ETS2 (Homo sapiens, UniProt P15036 1-469)
# T9 sequence: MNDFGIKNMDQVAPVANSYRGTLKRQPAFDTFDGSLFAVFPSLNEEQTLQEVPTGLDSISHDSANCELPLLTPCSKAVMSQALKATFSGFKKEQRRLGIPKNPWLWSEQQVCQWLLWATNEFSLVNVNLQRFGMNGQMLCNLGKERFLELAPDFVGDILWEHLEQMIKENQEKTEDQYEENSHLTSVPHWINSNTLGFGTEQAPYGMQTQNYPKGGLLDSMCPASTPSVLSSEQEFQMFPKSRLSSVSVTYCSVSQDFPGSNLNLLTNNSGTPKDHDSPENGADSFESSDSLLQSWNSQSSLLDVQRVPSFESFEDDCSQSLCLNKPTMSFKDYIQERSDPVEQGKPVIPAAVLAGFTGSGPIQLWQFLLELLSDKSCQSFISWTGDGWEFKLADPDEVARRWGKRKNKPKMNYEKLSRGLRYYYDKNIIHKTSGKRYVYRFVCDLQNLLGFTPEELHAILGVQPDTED
# Summary of the method: as §1
# [13] = target: T10, SPDEF (Homo sapiens, UniProt O95238 1-335)
# T10 sequence: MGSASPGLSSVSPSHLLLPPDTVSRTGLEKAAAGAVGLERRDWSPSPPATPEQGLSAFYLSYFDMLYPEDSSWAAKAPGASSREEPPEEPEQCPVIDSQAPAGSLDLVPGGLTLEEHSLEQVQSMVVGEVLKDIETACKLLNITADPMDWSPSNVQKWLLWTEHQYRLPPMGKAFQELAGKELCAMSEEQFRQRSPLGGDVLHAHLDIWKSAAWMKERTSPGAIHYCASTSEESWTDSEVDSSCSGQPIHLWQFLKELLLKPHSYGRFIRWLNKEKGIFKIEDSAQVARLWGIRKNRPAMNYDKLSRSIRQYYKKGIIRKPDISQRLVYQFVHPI
# Summary of the method: as §1
# [14] = target: T11, ETV7 (Homo sapiens, UniProt Q9Y603 1-341)
# T11 sequence: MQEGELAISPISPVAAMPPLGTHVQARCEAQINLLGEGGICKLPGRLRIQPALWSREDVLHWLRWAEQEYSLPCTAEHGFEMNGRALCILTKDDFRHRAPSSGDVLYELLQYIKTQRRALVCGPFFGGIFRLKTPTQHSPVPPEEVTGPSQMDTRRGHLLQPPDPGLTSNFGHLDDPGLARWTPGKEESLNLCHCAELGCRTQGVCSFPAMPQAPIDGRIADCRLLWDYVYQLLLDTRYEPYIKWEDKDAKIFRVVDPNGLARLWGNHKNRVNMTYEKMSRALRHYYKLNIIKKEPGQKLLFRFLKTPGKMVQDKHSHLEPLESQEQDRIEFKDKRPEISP
# Summary of the method: as §1
# [15] = target: T12, ETV3 (Homo sapiens, UniProt P41162-2 1-143)
# T12 sequence: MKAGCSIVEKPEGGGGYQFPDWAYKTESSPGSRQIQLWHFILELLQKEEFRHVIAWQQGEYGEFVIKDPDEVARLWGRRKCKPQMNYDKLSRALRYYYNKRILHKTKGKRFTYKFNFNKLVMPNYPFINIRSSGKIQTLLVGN
# Summary of the method: as §1
# [16] = target: ETV6 (Homo sapiens, UniProt P41212 1-452)
# Summary of the method: as §1
# ETV5, sequence (P41161 whole entry): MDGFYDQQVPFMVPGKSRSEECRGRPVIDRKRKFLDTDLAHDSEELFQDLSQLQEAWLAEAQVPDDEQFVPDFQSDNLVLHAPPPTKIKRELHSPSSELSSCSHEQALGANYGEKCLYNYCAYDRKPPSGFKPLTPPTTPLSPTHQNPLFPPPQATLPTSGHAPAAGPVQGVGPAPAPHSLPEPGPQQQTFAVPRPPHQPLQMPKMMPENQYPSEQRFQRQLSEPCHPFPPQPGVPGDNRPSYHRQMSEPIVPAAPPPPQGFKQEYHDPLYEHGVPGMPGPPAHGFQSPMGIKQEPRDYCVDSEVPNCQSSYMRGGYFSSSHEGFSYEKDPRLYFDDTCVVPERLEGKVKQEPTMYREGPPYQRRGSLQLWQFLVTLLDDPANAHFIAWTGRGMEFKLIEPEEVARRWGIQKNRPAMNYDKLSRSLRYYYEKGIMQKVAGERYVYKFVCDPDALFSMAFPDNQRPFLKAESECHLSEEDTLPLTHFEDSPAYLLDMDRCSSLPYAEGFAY
# ETV1, sequence (P50549 whole entry): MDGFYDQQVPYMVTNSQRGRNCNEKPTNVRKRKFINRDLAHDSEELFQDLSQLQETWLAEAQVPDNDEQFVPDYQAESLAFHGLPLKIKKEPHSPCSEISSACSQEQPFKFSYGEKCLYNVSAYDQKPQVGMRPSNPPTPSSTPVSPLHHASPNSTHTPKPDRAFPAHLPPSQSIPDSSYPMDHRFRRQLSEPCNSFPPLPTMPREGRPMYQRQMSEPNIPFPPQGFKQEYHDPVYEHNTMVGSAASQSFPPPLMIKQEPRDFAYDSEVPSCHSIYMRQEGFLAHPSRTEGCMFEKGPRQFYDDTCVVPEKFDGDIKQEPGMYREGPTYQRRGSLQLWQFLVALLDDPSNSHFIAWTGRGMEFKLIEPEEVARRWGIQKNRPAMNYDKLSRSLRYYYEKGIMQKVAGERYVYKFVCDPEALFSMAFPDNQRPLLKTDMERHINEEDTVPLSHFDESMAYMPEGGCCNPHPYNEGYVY
# SPIB, sequence (Q01892 whole entry): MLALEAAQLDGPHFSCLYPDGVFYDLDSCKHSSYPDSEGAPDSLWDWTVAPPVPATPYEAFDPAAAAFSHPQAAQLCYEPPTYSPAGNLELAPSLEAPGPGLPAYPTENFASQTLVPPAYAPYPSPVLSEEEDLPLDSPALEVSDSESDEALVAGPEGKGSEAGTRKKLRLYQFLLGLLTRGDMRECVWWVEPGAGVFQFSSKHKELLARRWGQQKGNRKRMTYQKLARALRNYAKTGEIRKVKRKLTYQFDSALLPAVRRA
# ETV6, sequence (P41212 whole entry): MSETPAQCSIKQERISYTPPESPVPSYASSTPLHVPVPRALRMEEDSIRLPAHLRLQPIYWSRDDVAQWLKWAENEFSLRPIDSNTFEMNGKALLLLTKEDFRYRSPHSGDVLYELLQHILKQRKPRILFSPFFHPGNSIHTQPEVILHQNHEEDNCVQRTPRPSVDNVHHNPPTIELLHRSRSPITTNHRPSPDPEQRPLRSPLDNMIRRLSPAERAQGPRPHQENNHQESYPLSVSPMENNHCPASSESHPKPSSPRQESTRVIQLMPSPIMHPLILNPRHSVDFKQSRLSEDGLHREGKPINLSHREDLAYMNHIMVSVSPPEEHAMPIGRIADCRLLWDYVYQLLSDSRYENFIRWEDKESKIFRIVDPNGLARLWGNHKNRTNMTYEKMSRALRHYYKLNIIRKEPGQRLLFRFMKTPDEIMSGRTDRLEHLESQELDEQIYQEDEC
sequence,measurement,setting,value
AGTCCT,binding signal,[1],"1.06 fold enrichment (6-mer frequency, TF over GST control)"
same,binding signal,[2],"1.07 fold enrichment (6-mer frequency, TF over GST control)"
same,binding signal,[3],"1.03 fold enrichment (6-mer frequency, TF over GST control)"
same,binding signal,[4],"1.13 fold enrichment (6-mer frequency, TF over GST control)"
same,binding signal,[5],"1.01 fold enrichment (6-mer frequency, TF over GST control)"
same,binding signal,[6],"1.05 fold enrichment (6-mer frequency, TF over GST control)"
same,binding signal,[7],"1.13 fold enrichment (6-mer frequency, TF over GST control)"
same,binding signal,[8],"1 fold enrichment (6-mer frequency, TF over GST control)"
same,binding signal,[9],"1.03 fold enrichment (6-mer frequency, TF over GST control)"
same,binding signal,[10],"1 fold enrichment (6-mer frequency, TF over GST control)"
same,binding signal,[11],"1.02 fold enrichment (6-mer frequency, TF over GST control)"
same,binding signal,[12],"1.06 fold enrichment (6-mer frequency, TF over GST control)"
same,binding signal,[13],"1.02 fold enrichment (6-mer frequency, TF over GST control)"
same,binding signal,[14],"1.14 fold enrichment (6-mer frequency, TF over GST control)"
same,binding signal,[15],"1.01 fold enrichment (6-mer frequency, TF over GST control)"
same,binding signal,[16],"1.03 fold enrichment (6-mer frequency, TF over GST control)"
